Each compound was assayed against Chromo domain-containing protein 1 (Saccharomyces cerevisiae (strain ATCC 204508 / S288c) (Baker's yeast)) (UniProt P32657) (assay: ScCHD-1 Enzyme Inhibition Assay). Conditions: 30 µM.
Format: functional
Design: scale not given: in the data most compounds retested in dose-response had high values

Chain of Chromo domain-containing protein 1 (Saccharomyces cerevisiae (strain ATCC 204508 / S288c) (Baker's yeast)) (P32657 whole entry, the tested form may be a part): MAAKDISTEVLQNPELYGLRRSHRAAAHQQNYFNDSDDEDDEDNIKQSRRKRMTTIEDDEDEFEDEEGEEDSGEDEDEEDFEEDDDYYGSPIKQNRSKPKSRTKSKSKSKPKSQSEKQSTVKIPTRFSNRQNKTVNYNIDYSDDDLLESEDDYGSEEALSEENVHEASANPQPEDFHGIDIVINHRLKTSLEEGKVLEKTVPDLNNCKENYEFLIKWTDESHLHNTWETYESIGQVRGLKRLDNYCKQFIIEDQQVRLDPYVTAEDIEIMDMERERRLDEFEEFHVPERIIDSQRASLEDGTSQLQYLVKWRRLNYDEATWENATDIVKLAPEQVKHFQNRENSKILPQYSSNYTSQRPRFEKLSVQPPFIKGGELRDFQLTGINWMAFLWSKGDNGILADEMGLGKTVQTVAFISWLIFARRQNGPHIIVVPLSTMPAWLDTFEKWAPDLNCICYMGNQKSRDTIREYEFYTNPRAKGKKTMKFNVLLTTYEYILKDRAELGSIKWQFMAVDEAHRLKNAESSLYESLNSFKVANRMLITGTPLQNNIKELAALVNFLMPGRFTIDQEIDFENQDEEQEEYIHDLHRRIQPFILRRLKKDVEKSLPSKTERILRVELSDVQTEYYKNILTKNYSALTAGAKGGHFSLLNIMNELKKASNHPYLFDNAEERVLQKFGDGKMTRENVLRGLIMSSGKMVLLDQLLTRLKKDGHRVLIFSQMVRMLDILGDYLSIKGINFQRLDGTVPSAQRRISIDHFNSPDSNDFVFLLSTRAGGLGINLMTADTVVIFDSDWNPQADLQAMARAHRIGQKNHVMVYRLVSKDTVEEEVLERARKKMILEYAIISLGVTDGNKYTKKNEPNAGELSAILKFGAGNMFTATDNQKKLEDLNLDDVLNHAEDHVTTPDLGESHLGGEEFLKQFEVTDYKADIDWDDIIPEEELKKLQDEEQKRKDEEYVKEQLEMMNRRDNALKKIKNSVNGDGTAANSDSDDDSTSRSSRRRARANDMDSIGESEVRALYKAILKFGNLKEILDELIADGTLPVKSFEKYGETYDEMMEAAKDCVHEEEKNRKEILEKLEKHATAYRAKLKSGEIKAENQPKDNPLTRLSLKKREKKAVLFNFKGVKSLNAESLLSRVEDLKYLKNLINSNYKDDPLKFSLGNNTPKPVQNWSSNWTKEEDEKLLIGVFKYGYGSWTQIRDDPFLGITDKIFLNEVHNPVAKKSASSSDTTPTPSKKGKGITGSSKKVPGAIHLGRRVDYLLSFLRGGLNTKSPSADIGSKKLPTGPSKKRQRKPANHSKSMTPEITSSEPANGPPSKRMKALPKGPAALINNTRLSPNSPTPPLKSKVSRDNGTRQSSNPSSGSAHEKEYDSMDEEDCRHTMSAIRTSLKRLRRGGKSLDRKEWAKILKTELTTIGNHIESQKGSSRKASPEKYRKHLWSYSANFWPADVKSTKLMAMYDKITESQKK

Structure (SMILES) | Percent Effect [%]
CCCNCC1(O)CCCN(Cc2cccc(C)c2)C1=O (stereo not given) | -1.9
COCCC1(CO)CCCN(Cc2ccc(F)c(C)c2)C1 (stereo not given) | 2.9
Cn1cc(C(=O)N[C@@H]2CN(Cc3cccs3)[C@@H]3CCCO[C@@H]32)cn1 | -7.8
Cn1ccnc1-c1cccc(NC(=O)NCCCO)c1 | -4.21
CC(C)(C)NC(=O)CNC(=O)CCc1ccccc1Br | -2.98
c1ccc(CN2CCCC(c3nccnc3-n3ccnc3)C2)cc1 (stereo not given) | -0.742
COc1ccc2nnc(CCCC(=O)NCCC3=CCCCC3)n2n1 | -9.92
Cc1cnn(CC2CN(Cc3nc(N)c4ccccc4n3)CCO2)c1 (stereo not given) | -20.4
O=C(c1ccccn1)N1CCc2nc(-c3cnccn3)nc(O)c2C1 | -12.2
NCC(c1ccccc1)N1CCc2sccc2C1 (stereo not given) | -3.07
Cc1cc(C(=O)N2Cc3ccccc3OC3(CCOCC3)C2)nc(N)n1 | -24
CC1=Nc2c(c(=O)[nH]n2C(C)C)C(c2ccccc2)S1 (stereo not given) | -3.79
FC(F)(F)c1cc(N2CCc3ncnc(NC4CC4)c3CC2)ncn1 | -8.14
O=C(Nc1ccc(F)cc1F)Nc1c[nH]c(=O)[nH]c1=O | -9.44
Cn1c(Cn2cccn2)nnc1C1CCN(Cc2cccnc2N)CC1 | 0.423
Cc1ccc(C2CSCCN2C(=O)C2=CCCC2)o1 (stereo not given) | -2.84
COC(=O)c1cccc(C(=O)N2CCN(c3cccc(C)c3C)CC2)n1 | -9.48
NS(=O)(=O)N1CCc2ccc(NC(=O)Cc3ccc(F)cc3)cc21 | -1.74
COc1ccccc1C1CNC(=O)c2nc(-c3cnn(C)c3)[nH]c2C1 (stereo not given) | -0.454
O=C1NCCN1C1CCN(Cc2nc(-c3ccoc3)no2)CC1 | -2.45

Reference: ChEMBL document CHEMBL3988442, “University of Dundee, Small-Polar-MMV Screening Library” (2021)
